This is one part of a sample in which hits are shown more often than they occur.
Shiga inhibitor – inhibitors of Shiga toxin in Vero cells | Vero cells, Shiga toxin protein synthesis inhibition reporter | inhibition, % at 38.7 µM | 9.2% of 290,000 active; in the data active = inhibition mostly above about 28%, no sharp cut-off; inactive = mostly below about 43%
Giardia FBPA inh – inhibitors of Giardia lamblia fructose-1,6-bisphosphate aldolase; A8B2U2; purified Giardia FBPA; Potency, µM (doses to about 59.6 µM), actives largely listed as inhibitors; 0.71% of 290,000 active; also: nearly all actives have a fitted effect of over 55% in size
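Giardia FBPA (40 nM reagent) was preincubated 10 min at RT with compound (up to 57.5 uM final), then substrate plus GAPDH/TPI/NAD/arsenate coupling system with diaphorase/resazurin was added; resorufin fluorescence (525/598 nm) was read after 20 min.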
LmPK inh – inhibitors of Leishmania mexicana pyruvate kinase; AID 1721; Q27686; purified LmPK, Kinase-Glo ATP luminescence, 1 h; 0.37% of 290,000 active; Potency, µM (top dose mostly 57.5 µM), usual class: inhibitors
Target sequence (Q27686 whole entry, looked up): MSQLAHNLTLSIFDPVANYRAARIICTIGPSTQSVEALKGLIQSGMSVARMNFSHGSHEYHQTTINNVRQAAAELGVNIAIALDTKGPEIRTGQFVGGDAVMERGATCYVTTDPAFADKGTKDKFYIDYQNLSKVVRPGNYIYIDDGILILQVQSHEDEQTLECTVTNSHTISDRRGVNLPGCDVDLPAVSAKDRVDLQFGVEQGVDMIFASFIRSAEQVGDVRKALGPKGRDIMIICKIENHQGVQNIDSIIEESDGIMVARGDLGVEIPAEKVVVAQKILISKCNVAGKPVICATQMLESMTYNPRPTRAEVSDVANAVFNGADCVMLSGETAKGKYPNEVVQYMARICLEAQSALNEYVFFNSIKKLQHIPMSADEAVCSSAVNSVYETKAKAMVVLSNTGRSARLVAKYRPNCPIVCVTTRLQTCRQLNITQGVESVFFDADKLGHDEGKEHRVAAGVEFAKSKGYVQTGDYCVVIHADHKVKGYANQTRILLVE
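Screened at intermediate enzyme activity to detect both inhibitors and activators: LmPK at 0.1 nM, with a 0.5 nM enzyme column as activation reference. PEP 0.5 mM, ADP 0.1 mM; ATP detected by luminescence after 1 h.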
CHX counter – counter-screen hit for Shiga toxin inhibitors, cycloheximide; cell reporter, cycloheximide protein synthesis inhibition counterscreen; max response, %; 12% of 300,000 active; AID 2314; in the data active = max response mostly above about 13%, no sharp cut-off; inactive = mostly below about 14%; also: read at 38.3 µM for the half of the compounds with a filed dose
Tb PYK inh – inhibitors of Trypanosoma brucei pyruvate kinase. Potency, µM (top dose mostly 76.8 µM), hits mostly inhibitors. TbPYK enzyme, Kinase-Glo Plus ATP luminescence, 45 min. 0.12% of 410,000 active. Q57TT1. AID 624173; also: nearly all actives have a fitted effect of over 50% in size
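Glycolytic pyruvate kinase of T. brucei was incubated with substrate, test compound and 130 uM ADP for 45 minutes at room temperature. Luminescent Kinase-Glo Plus signal was measured after 10 minutes.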
RE007 growth inh – less growth of the S. pombe RE007 Vpr strain. S. pombe RE007 Vpr strain, BacTiter-Glo ATP luminescence, 24 h. Potency, µM (titrated, usually from 92.2 µM), hits mostly inhibitors. 0.21% of 360,000 active; active = well fitted falling curve with a large enough effect; inconclusive = small, poorly fitted or top-dose-only effect; inactive = no such curve, though single readings can be large or run the other way; also: nearly all actives have a fitted effect of over 50% in size
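Fission yeast RE007 carrying one integrated HIV-1 vpr copy, seeded at OD 0.01 in PMG+AL medium with 23 nL pinned compound. Grown 24 h at 30 degrees; viability read by BacTiter-Glo luminescence after 5 min.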
Hits are given with their value; i = inactive; ? = inconclusive; nt = no result given; + = active, no number; [ ] = remark or other dose. Unless noted, calls follow the shape of the dose curve; as a rule, active = well fitted curve in the direction sought with a large enough effect; inconclusive = small, poorly fitted or top-dose-only effect, or another doubt; inactive = no such curve, though single readings can be large; an effect the other way counts as inactive or inconclusive.

SMILES | Shiga inhibitor | Giardia FBPA inh | LmPK inh | CHX counter | Tb PYK inh | RE007 growth inh
Cc1occc1C(=O)Nc1ccc2c(c1)CCC2 | 103 | i | 13µM | 48 | i | ?
NC(=S)N/N=C/c1coc2c(ccc3ccccc32)c1=O | i | i | i | 24 | i | i
O=C(Nc1ccccc1)C(=O)Nc1cccnc1 | 53 | i | 14µM | 32 | i | i
O=C(CNC(=O)c1sc2ccccc2c1Cl)NC1CC1 | i | nt | i | 13 | i | i
O=C(N/N=C/c1cccc2ccccc12)c1cccc(F)c1 | 79.0 | i | i | 63.0 | i | i
Cc1[nH]nc2c1C(c1ccc(Cl)cc1)C(C#N)=C(N)O2 (stereo not drawn) | i | i | i | 19 | i | i
Cc1cc(-c2csc(NC(=O)c3ccc(=O)[nH]c3)n2)c(C)n1Cc1ccccc1 | i | i | i | i | i | i
CC(C)(C)N1C(=O)c2ccccc2NC(=O)C1C(=O)NCCc1ccccc1 (stereo not drawn) | nt | nt | nt | nt | nt | i
CCc1ccccc1NC(=O)C1CCN(S(=O)(=O)c2ccc3[nH]c(=O)ccc3c2)CC1 | nt | nt | nt | nt | i | nt
CC1CCCC2(C1)NC(=S)c1c(sc3c1CCCC3)N2 (stereo not drawn) | i | i | i | 15 | i | ?
Cc1ccc(S(=O)(=O)Nc2cccc3ccc[n+](C)c23)cc1 | i | i | nt | i | nt | nt
COc1cccc(CN(C)C(=O)CSc2nc3ccccc3[nH]2)c1OC | 46 | i | i | 26 | i | i
COc1ccc(C(=O)n2nc(C)cc2Nc2ccccc2)cc1 | i | i | i | 43 | i | i
CC(=O)Nc1cccc2c1C(=O)N(c1ccc(C)cc1)C2=O | 35 | i | i | 15 | i | i
Cc1nnc(SCC(=O)N/N=C/c2cn(-c3ccccc3)nc2-c2ccccc2)n1-c1ccccc1 | i | i | i | i | i | i
Cc1[nH]c2ccccc2c(=O)c1CN(C)Cc1ccccc1 | i | i | i | 27 | i | i
Cc1cc(C)cc(OCC(=O)Nc2ccc3c(c2)C(=O)c2ccccc2C3=O)c1 | 46 | i | i | 20 | i | i
O=C(Nc1ccc(Cl)cc1-c1nc2ccccc2s1)c1ccco1 | 79 | i | i | i | i | i
COC(=O)NCC(c1cccnc1)N1CCOCC1 (stereo not drawn) | i | i | i | i | i | i
FCCCOc1ccc(-c2nccc(-c3ccccn3)n2)cc1 | 35 | i | i | 20 | i | ?
Cc1ccc(N2C(=O)C3C4C=CC(CNC(=S)N5CCN(c6ccccc6)CC5)(O4)C3C2=O)cc1 (stereo not drawn) | i | i | i[11.5 µM] | i | i | 5.6µM
O=C(Nc1ccc(C(=O)N2CCCCC2)cc1)c1ccccc1 | nt | nt | nt | nt | ? | i
COc1ccc(-n2nc3c(c2NC(=O)C(=O)NCc2ccccc2)CSC3)cc1 | nt | nt | nt | nt | i | nt
COC(=O)Nc1nc2ccccc2[nH]1 | nt | nt | nt | nt | i | i
Oc1ccc(C=NNc2ccccn2)c(O)c1 | nt | nt | nt | nt | i | i
SMILES | Shiga inhibitor | Giardia FBPA inh | LmPK inh | CHX counter | Tb PYK inh | RE007 growth inh
Cc1ccc2oc(C(=O)N3CCN(CC(=O)NC(C)C)CC3)c(C)c2c1 | nt | i | i | i | i | i
CC(C)(CO)CNC(=O)CCc1nnc(C2(c3ccc(Cl)cc3)CCC2)o1 | i | i | i | i | i | i
Clc1ccc2nc(-c3ccccc3)cn2c1 | 44 | i | ? | 34 | ? | i
O=C(NCCCCNC(=O)c1ccc(F)cc1)c1ccc(F)cc1 | i | i | i | i | i | i
O=C(N/N=C/c1ccc[nH]1)c1cccc(Br)c1 | + | ? | i | 31 | i | i
Cc1cccc(CC(C)NC(=O)CCc2nnc(-c3ccccc3)o2)n1 (stereo not drawn) | i | i | i | 13 | i | i
O=C(CN1C(=O)C(c2ccc(F)cc2)=NC12CCCCCC2)Nc1ccc(F)c(Cl)c1 | nt | nt | nt | nt | i | nt
CN(C)c1ccc(C(CNC(=O)c2cccs2)N(C)C)cc1 (stereo not drawn) | 51 | i | i | 50 | i | i
COc1cc(OC)nc(NC(=O)NS(=O)(=O)c2ccccc2Cl)n1 | i | i | i | i | i | i
CC1(c2nnnn2C2CCCC2)CCC(=O)N1c1ccc2c(c1)OCCO2 (stereo not drawn) | nt | nt | nt | nt | nt | i
CCC(C)c1ccc(NC(=S)N2CCN(C(=O)C3CCCO3)CC2)cc1 (stereo not drawn) | i | nt | i | i | i | i
COC(=O)c1c(NC(=O)CS(=O)(=O)c2ccc(C)cc2)sc2c1CCCCC2 | i | nt | nt | i | i | nt
C=C(C)C(O)/C=C/CCCCCCC (stereo not drawn) | nt | i[12.9 µM] | nt | nt | nt | nt
CN(C)c1ccc(CNC(=O)C2CCN(S(=O)(=O)c3cn(C)cn3)CC2)cc1 | nt | nt | nt | nt | i | nt
O=C(O)Cn1cc(/C=C2\C(=O)NC(=O)N(c3ccc(Cl)cc3)C2=O)c2ccccc21 | i | i | i | i | i | i
CCOc1cc(S(=O)(=O)NCc2ccncc2)ccc1Cl | i | i | i | i | i | i
OCC1O[C@H](O[C@H]2C(O)C(O)C(O)O[C@@H]2CO)C(O)C(O)C1O (stereo partly drawn) | nt | i | nt | nt | i | nt
COC(=O)c1ccc(Cn2c(C)c(C(=O)Nc3cccc(Oc4ccccc4)c3)sc2=O)o1 | nt | nt | nt | nt | i | i[18.4 µM]
COc1ncc2ncc(=O)n(C[C@H]3CCCO3)c2n1 | nt | i | nt | nt | nt | nt
c1ccc2c(Cn3ccnc3)cccc2c1 | i | i | i | i | i | i
COc1ccc2c(c1)CC/C(=C\C=C\c1ccccc1)C2=O | 44 | ? | i | 25 | i | i
CC(=O)Nc1cc(-c2ccc(Cl)cc2)[nH]n1 | i | i | i | 44 | i | i
CCN(c1cccc(C)c1)S(=O)(=O)c1ccc(-n2cccn2)cc1 | i | nt | i | i | i | i
CCOCC(=O)Nc1cc(C(=O)NCCc2ccccc2)ccc1Cl | 43 | i | i | 42 | i | i
CC(=O)c1ccc(NC(=O)COC(=O)C2CC3C=CC2C3)cc1 (stereo not drawn) | nt | nt | nt | nt | i | i
SMILES | Shiga inhibitor | Giardia FBPA inh | LmPK inh | CHX counter | Tb PYK inh | RE007 growth inh
CCOc1ccc2nc(SCCNS(=O)(=O)c3ccccc3)sc2c1 | i | i | i | i | i | i
CCCNC(=S)Nc1ccc(Br)cc1 | i | nt | i | i | i | i
C/C(=N\OC(=O)c1ccc(Br)cc1)c1ccccn1 | i | i | ? | i | i | i
Cc1ccc(S(=O)(=O)/C(=C/Cl)NC(=O)c2ccccc2)cc1 | i | i | i | 15 | i | i
Nc1cc(Cl)nc(N/N=C/c2ccccc2[N+](=O)[O-])n1 | 87 | i | i | 47 | i | i
CC(=O)Nc1cccc(/C(C)=N/NC(=O)c2ccc(O)cc2)c1 | i | i | i | 31 | i | i
Cc1ccc(SCc2nnc(N)s2)cc1 | i | i | i | 10 | i | i
Cc1cc(C(=O)N/N=C/c2c(C)[nH]c3ccccc23)n[nH]1 | i | i | i | i | i | i
CCCCNC(=O)C1C2C=CC(C2)C1C(=O)O (stereo not drawn) | i | i | i | i | i | i
N#Cc1nc(-c2ccco2)oc1NCCc1ccccc1 | 27.2 | i | i | 27.5 | i | i

Screening data from PubChem BioAssay.
